Many of the other results were omitted from the sample, so hits are more common in it than they were.
D1 allo mod – D1 dopamine receptor (human) allosteric modulation | HEK293 D1, CRE-luciferase, dopamine EC30 potentiation; actives deviate in either direction | B-score at 10 µM | actives 5.9% (n = 58,000) | AID 641;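 active = luminescence count or its row- and column-corrected plate score outside the 99.7% band of the plate's sample wells, on either side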
DAT uptake mod – modulates human dopamine transporter uptake under cocaine; B-score at 10 µM; Q01959; LLC-PK1 hDAT cells, [14C]-dopamine uptake with cocaine IC80; actives deviate in either direction; actives 1.3% (n = 110,000); AID 449768;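 active = Z score or B-score, a plate-position-corrected score, falls beyond the plate's 99.7% confidence bounds, in either direction; inactive = both scores lie inside the 99.7% bounds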;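 also: scored against the spread of the other compound wells on the same plate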
BAP1 block – human BAP1 deubiquitinase inhibition; Q92560; recombinant BAP1, Ub-AMC hydrolysis fluorescence kinetic; hits give low values; calls only at 20 µM; actives 0.48% (n = 72,000); AID 436;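 active = activity remaining at or below 50% of control, provided the compound also passes the data quality filters; inactive = the rest, including low values that fail the filters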;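 also: 100% = DMSO wells rate and 0% = substrate alone blank rate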
Target sequence (Q92560 whole entry, looked up): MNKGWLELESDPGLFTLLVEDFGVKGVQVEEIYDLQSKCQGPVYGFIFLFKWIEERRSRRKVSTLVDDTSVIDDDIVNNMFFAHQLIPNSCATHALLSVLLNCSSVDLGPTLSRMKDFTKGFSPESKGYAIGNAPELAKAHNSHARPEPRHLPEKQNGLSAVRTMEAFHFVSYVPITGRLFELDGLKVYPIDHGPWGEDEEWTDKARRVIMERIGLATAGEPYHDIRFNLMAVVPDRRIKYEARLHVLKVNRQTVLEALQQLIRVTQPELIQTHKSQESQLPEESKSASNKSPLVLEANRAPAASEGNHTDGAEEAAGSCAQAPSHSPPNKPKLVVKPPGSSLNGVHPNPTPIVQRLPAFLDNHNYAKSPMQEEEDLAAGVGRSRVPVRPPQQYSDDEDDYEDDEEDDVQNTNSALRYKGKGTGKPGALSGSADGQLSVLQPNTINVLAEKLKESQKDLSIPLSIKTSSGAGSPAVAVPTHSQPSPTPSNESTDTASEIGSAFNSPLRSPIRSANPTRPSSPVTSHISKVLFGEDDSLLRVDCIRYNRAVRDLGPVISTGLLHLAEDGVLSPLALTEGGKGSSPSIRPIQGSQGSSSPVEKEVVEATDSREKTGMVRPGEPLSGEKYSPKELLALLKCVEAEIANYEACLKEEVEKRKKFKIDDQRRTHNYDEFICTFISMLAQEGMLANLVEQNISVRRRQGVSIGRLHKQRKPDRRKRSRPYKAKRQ
D1 PAM confirm – confirmation of human D1 dopamine receptor allosteric modulators. HEK293 D1 CRE-luciferase, dopamine EC30 potentiation; hits give high values. actives 88% (n = 2,200). luminescence at 10 µM. AID 642. shares compounds with D1 allo mod;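 active = luminescence in either of two replicates above the same-plate mean plus 3 SD of the low-dose dopamine control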
D1 ag no DA – secondary test of D1 modulators: activity without dopamine; shares compounds with D1 allo mod; HEK293 D1 CRE-luciferase, luminescence, no dopamine; hits give high values; luminescence at 10 µM; actives 0.8% (n = 1,900); in the data active = luminescence above about 3900
Isoprot counter – alters isoproterenol CRE-luciferase response in HEK293 cells; shares compounds with D1 allo mod; HEK293 D1 CRE-luciferase, isoproterenol EC30 counter-screen; hits give high values; luminescence at 10 µM; actives 63% (n = 2,200);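 active = luminescence in either replicate above plate mean of wells with a partly effective reference agonist dose plus 3 SD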;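 also: isoproterenol raises cAMP through native beta-adrenoceptor Gs so signal bypasses D1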
Starred values were filed as active, the others as inactive; i = inactive; / = no result given.

SMILES	D1 allo mod	DAT uptake mod	BAP1 block	D1 PAM confirm	Isoprot counter	others
COc1ccc(-c2csc(Cc3nnc4n3CCCCC4)n2)cc1OC	20*	-0.37	i	24836*	5160*	D1 ag no DA=1564
COc1ccccc1-n1c(=O)[nH]c2c(C(N)=O)nc(C3CCCCC3)nc21	0.95	0.033	i	/	/
Cc1cc(Cl)ccc1OCC(=O)NCCO	/	/	i	/	/
Cc1cc(NS(=O)(=O)c2ccc(NC(=O)c3ccco3)cc2)nc(C)n1	/	-0.45	/	/	/
COC(=O)c1ccccc1NC(=O)COc1ccccc1	5.8*	-0.38	i	14156*	3284*	D1 ag no DA=1628
CCOC(=O)Cc1nnc(NC(=O)CSc2nnc3c4ccccc4n(C(C)C)c3n2)s1	7.5*	0.33	i	11008*	4008*	D1 ag no DA=1700
COc1ccc(-c2nnc3n2N=C(C)CS3)cc1OC	-2	-0.85	i	/	/
C=CCSc1nc(N)c(C#N)c(-c2ccc(C)cc2)c1C#N	3.1*	-0.65	/	4628	2744	D1 ag no DA=1776
Nc1cc2c(cc1C(=O)c1ccc(Br)cc1)OCCO2	/	/	i	/	/
COc1cccc(-n2nnc3c(=O)n(CC(=O)NC4CCCC4)cnc32)c1	4.4*	-0.52	i	8080	2432	D1 ag no DA=1872
CCCCOc1ccc(C(=O)NC)cc1	-0.064	0.92	i	/	/
N#CC1=C(N)Oc2n[nH]c(-c3cccs3)c2C1c1ccsc1 (centres undefined)	4.4*	-0.38	/	6176*	2868	D1 ag no DA=1692
COC(=O)c1ccc(-c2sc3nc(N4CCOCC4)c4c(c3c2N)CCCC4)o1	-0.11	0.026	/	/	/
CCCCCCNc1cc2n(c(=O)n1)CCc1cc(OC)c(OC)cc1-2	3.2*	0.91	/	13732*	8864*	D1 ag no DA=1896
COc1ccccc1Nc1n[nH]c(=S)n1-c1ccccc1OC	/	/	i	/	/
O=C1c2nccnc2C(=O)N1c1cccc2ccccc12	/	/	i	/	/
O=C(Nc1ccc(Br)cc1)c1ccc2c(c1)C(=O)N(c1cccc([N+](=O)[O-])c1)C2=O	/	/	i	/	/
c1ccc(-c2cc(-c3nnc4n3N=C(c3ccc5ccccc5c3)CS4)[nH]n2)cc1	/	-1.1	/	/	/
O=C(Cc1ccc(Cl)cc1)N1CCN(c2ccc([N+](=O)[O-])cc2)CC1	/	/	i	/	/
O=C(Nc1c2c(nn1-c1ccc(Cl)cc1)CSC2)c1ccc(Cl)cc1	/	/	i	/	/
CCc1ccc(NC2=C(Cl)C(=O)N(c3ccccc3Cl)C2=O)cc1	/	/	i	/	/
CCc1ccccc1NC(=O)c1cccc(Cl)c1	/	/	i	/	/
CCOC(=O)CSc1nc(N)c(C#N)c(-c2ccc(OCC)cc2)c1C#N	0.73	1.2	i	/	/
O=C(OCc1nnc(-c2ccccc2)o1)c1ccc2c(c1)OCO2	0.2	-0.32	i	/	/
COc1ccc(N2CCN(Cc3nc(N)nc(N4CCCc5ccccc54)n3)CC2)cc1	5.7*	0.7	i	13244*	3232*	D1 ag no DA=1624
SMILES	D1 allo mod	DAT uptake mod	BAP1 block	D1 PAM confirm	Isoprot counter	others
O=C1c2ccccc2C(Nc2ccc3c(c2)OCO3)N1Cc1ccco1 (centres undefined)	7.6*	0.15	i	12600*	3104*	D1 ag no DA=1504
c1ccc2c(c1)ccc1nnc(-c3ccc4c(c3)OCO4)n12	22*	0.33	i	24948*	7028*	D1 ag no DA=1952
CCOC(=O)Cn1cc(-c2ccc([N+](=O)[O-])cc2)nc1SCc1ccccc1	/	/	i	/	/
COC(=O)c1ccc(C(=O)OC)c(NC(=O)COC(=O)C23CC4CC(CC(O)(C4)C2)C3)c1	3.1*	-1.1	i	5580*	2280	D1 ag no DA=1192
CCOC(=O)c1cc(CC)sc1NC(=O)Cc1ccccc1	/	-0.25	/	/	/
Cc1cc2c(cc1C)N(C(=O)CSc1nncn1C)C(C)(C)c1ssc(=S)c1-2	/	-1.2	/	/	/
CC(Sc1nc(N2CCOCC2)c2c(c1C#N)CC(C)(C)OC2)C(=O)Nc1ccccc1 (centres undefined)	5.2*	-0.24	i	9724*	5172*	D1 ag no DA=1700
CC(C)Sc1nc2c(cnn2-c2ccc(F)cc2)c(=O)[nH]1	/	-0.65	i	/	/
COc1ccccc1OCCCCCc1c(C)n[nH]c1C	-0.94	1.2	i	/	/
COC(=O)c1ccc(NC(=O)c2cccc(C(=O)OC(C)C)n2)cc1	/	/	i	/	/
COC(=O)c1ccc(OCC2c3cc(OC)c(OC)cc3CCN2C(=O)c2ccco2)cc1 (centres undefined)	/	-1.4	i	/	/
Cn1c(C(=O)N2CCc3ccccc32)cc2c(=O)n3ccccc3nc21	-0.015	/	i	/	/
Cc1nc(-c2ccccc2O)n(S(=O)(=O)N(C)C)n1	5.5*	-1.5	i	8136*	3412*	D1 ag no DA=1504
O=C1CSC(c2cccc([N+](=O)[O-])c2)N1c1ccc(Oc2ccc(Cl)cc2)cc1 (centres undefined)	/	/	i	/	/
Cc1cc2nn(-c3ccccc3)nc2cc1NC(=O)c1ccc(-c2ccc([N+](=O)[O-])cc2)o1	/	/	i	/	/
Cc1ccc(S(=O)(=O)N2CCN(Cc3nc4sc(C)c(C)c4c(=O)[nH]3)CC2)cc1	/	0.037	/	/	/
CC1(C)CC(=O)c2cnc(NC(=O)CSc3nc4ccccc4o3)nc2C1	-0.0083	-0.19	i	/	/
O=C(COc1ccc([N+](=O)[O-])cc1)OC1CCS(=O)(=O)C1 (centres undefined)	/	/	i	/	/
Cc1ccc(-n2c(=O)[nH]c3c(C(N)=O)nc(CC(C)C)nc32)cc1	7.8*	-0.036	i	20900*	4032*	D1 ag no DA=1632
NC(=O)COc1c(-c2ccccc2)oc2ccccc2c1=O	2.6*	-0.68	i	15448*	3600*	D1 ag no DA=1588
COc1cccc(C2c3c(oc4ccc(F)cc4c3=O)C(=O)N2CCCN2CCOCC2)c1 (centres undefined)	3.8*	/	i	6980	2940	D1 ag no DA=1496
COC(=O)c1ccccc1NC(=O)c1sc(N)nc1C	/	1.5	i	/	/
CCOC(=O)COc1cc2c(C(=O)OCC)c(C)oc2cc1Br	0.19	-0.011	i	/	/
NS(=O)(=O)c1ccc(CCNC(=O)[C@@H]2CCCN2S(=O)(=O)c2ccccc2F)cc1	/	0.0044	/	/	/
CCOC(=O)CSc1nc2cccnc2n1-c1ccc(F)cc1	22*	-0.22	i	24340*	5172*	D1 ag no DA=1808
SMILES	D1 allo mod	DAT uptake mod	BAP1 block	D1 PAM confirm	Isoprot counter	others
Nc1cccc(-c2nc3ccccc3s2)c1	/	0.27	/	/	/
CC1(C)Cc2c(C#N)c(NC3CCCCC3)nc(-c3ccco3)c2CO1	3.4*	1.4	i	8368*	2968	D1 ag no DA=1616
COc1cc(-c2c(C#N)c(N)nc3sc(C(=O)c4ccccc4)c(N)c23)cc(OC)c1OC	/	/	i	/	/
COCCn1c(=O)c2c3c(sc2n(CC(N)=O)c1=O)CCCC3	0.3	/	i	/	/
Nc1nc2n(n1)C(c1cccc(Cl)c1)CC(c1ccc(F)cc1)N2 (centres undefined)	13*	-0.087	i	13312*	2912*
CCCCN(C)C(=O)c1coc(=O)c2ccccc12	3.1*	0.0088	i	5824	2404
COc1ccccc1C=Nc1ccccc1Sc1c(C)n[nH]c1C	/	/	i	/	/
Cc1cc(C)n(-c2ncc(-c3ccccc3)nn2)n1	4.5*	0.67	i	6696*	2720
CCCn1c(SCC(=O)Nc2ccccc2C(=O)OC)nc2c1c(=O)n(C)c(=O)n2C	8.5*	-0.42	i	12220*	3848*	D1 ag no DA=1740

Screening data from PubChem.
